This is an account of results in PubChem BioAssay (NCI).

This is part of a sample that, as a whole, favours compounds with a hit. Of some 83,000 tested, about 20% had one in any assay.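 The test compound was applied at a single concentration to cells in 96-well plates for 48 hours, and percent growth was recorded.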 A number with no mark means an inactive call. The source made the active and inactive calls. How the source made its calls: active means growth percent below 10; inactive means the rest.

Some test systems named below: DU-145 prostate; K-562 leukemia; MALME-3M melanoma; MDA-MB-231 breast; RXF 393 renal; SF-268 CNS; SF-295 CNS; SF-539 CNS; UACC-257 melanoma; M14 melanoma.
Test in all cases: NCI-60 one-dose screen, 48 h (100 = growth as untreated, 0 = no growth, -100 = all killed)
What all share (conditions): 10 µM

`CCN(CC)CCNc1ccc(C)c2sc3cc(Cl)ccc3c(=O)c12`: the growth is 43.5% with DU-145 prostate; -51% (active) in the experiment with K-562 leukemia; -26.4% (active) with MALME-3M melanoma; -15.9% (active) with MDA-MB-231 breast; 12.9% in the experiment with RXF 393 renal; 47% in the experiment with SF-268 CNS. Moreover, the growth with SF-295 CNS was 70%; in the experiment with SF-539 CNS, 66.3%; in the experiment with UACC-257 melanoma, -28.2% (active); in the experiment with M14 melanoma, -64.9% (active).

In the case of `CN(C)CCOc1cccc(-c2nc3sccn3c2-c2ccnc(S(C)(=O)=O)n2)c1`, the growth is 93% with DU-145 prostate; 101% in the experiment on K-562 leukemia; 101% in the experiment with MALME-3M melanoma; 80.2% in the experiment on MDA-MB-231 breast; 104% in the experiment with RXF 393 renal; 101% in the experiment with SF-268 CNS. In addition, the growth was 100% in the experiment on SF-295 CNS, 86.6% in the experiment on SF-539 CNS, 106% in the experiment with UACC-257 melanoma and 105% in the experiment on M14 melanoma.

Regarding `COc1cc(-c2nn(-c3ccc(NC(=O)NCCCNC(=O)c4ccccc4)cc3)cc2-c2ccncc2)ccc1Cl`, the growth with DU-145 prostate was 20.6%; in the experiment on K-562 leukemia, 12.4%; in the experiment with MALME-3M melanoma, 47.3%; in the experiment on MDA-MB-231 breast it was 19.1%; with RXF 393 renal it was 25.2%; in the experiment on SF-268 CNS it was 37.6%. The growth is 0.436% (active) in the experiment with SF-295 CNS, -10.5% (active) in the experiment on SF-539 CNS, 63.3% in the experiment with UACC-257 melanoma and 12.2% with M14 melanoma.

As for `O=[N+]([O-])c1cc(Cl)cc(Cl)c1O`, the growth with DU-145 prostate is 105%; in the experiment on K-562 leukemia, 109%; in the experiment on MALME-3M melanoma, 97.1%; in the experiment with MDA-MB-231 breast, 110%; with RXF 393 renal it was 104%; with SF-268 CNS, 100%. For the same compound, the growth in the experiment with SF-295 CNS is 97.3%; with SF-539 CNS it was 89.7%; in the experiment with UACC-257 melanoma, 104%; with M14 melanoma it was 96.9%.

With `COc1cc(-c2nn(-c3cccc(NC(=O)CCN4CCN(Cc5ccccc5)CC4)c3)cc2-c2ccncc2)ccc1Cl`, the growth in the experiment with DU-145 prostate was 7.55% (active); in the experiment with K-562 leukemia, -43.1% (active); with MALME-3M melanoma, -60.7% (active); in the experiment on MDA-MB-231 breast, -14.7% (active); with RXF 393 renal, -50.6% (active); with SF-268 CNS, 19.1%. Further, the growth was -46.5% (active) with SF-295 CNS, -74.3% (active) in the experiment on SF-539 CNS, -58.2% (active) in the experiment with UACC-257 melanoma and -61.3% (active) in the experiment on M14 melanoma.

Regarding `COc1cc(OC)c2c(=O)c(O)c(-c3ccccc3)oc2c1`, the growth with DU-145 prostate was 70.7%; with K-562 leukemia, 70.6%; in the experiment with MALME-3M melanoma it was 101%; with MDA-MB-231 breast, 67.9%; in the experiment on RXF 393 renal it was 67.6%; with SF-268 CNS, 66.4%. Further, the growth was 98.3% with SF-295 CNS, 79.7% in the experiment with SF-539 CNS, 84.2% in the experiment on UACC-257 melanoma and 73.2% in the experiment with M14 melanoma.

For the compound `CCN(CC)CC(=O)N(CC)c1ccc(C)c(Cl)c1`, the growth in the experiment with DU-145 prostate is 103%; in the experiment with K-562 leukemia, 108%; in the experiment on MALME-3M melanoma, 96.2%; with MDA-MB-231 breast it was 113%; in the experiment with RXF 393 renal, 105%; in the experiment with SF-268 CNS it was 92.9%. The growth in the experiment with SF-295 CNS was 101%; in the experiment on SF-539 CNS, 108%; with UACC-257 melanoma, 88.7%; with M14 melanoma, 100%.

On to `S=C(SSC(=S)N(c1ccccc1)c1ccccc1)N(c1ccccc1)c1ccccc1`, for which the growth is 109% with DU-145 prostate; 104% in the experiment on K-562 leukemia; 99% in the experiment on MALME-3M melanoma; 114% in the experiment on MDA-MB-231 breast; 111% in the experiment on RXF 393 renal; 97.8% in the experiment on SF-268 CNS. In addition, the growth in the experiment on SF-295 CNS was 102%; in the experiment on SF-539 CNS, 109%; in the experiment on UACC-257 melanoma it was 81.7%; in the experiment with M14 melanoma it was 101%.

`CC(=O)Oc1cc(OC(C)=O)c2ccccc2c1OC(C)=O`: the growth is 67% with DU-145 prostate; 70.5% with K-562 leukemia; 67.3% in the experiment with MALME-3M melanoma; 67.7% in the experiment on MDA-MB-231 breast; 93.1% with RXF 393 renal; 87.9% with SF-268 CNS. For the same compound, the growth was 103% in the experiment on SF-295 CNS, 100% with SF-539 CNS, 81.4% in the experiment on UACC-257 melanoma and 84.1% with M14 melanoma.

For the compound `COc1cc2cc(Oc3ccc(NC(=O)Nc4cccc(C(F)(F)F)c4)cc3)c(C)nc2cc1OC`, the growth with DU-145 prostate was 26.7%; with K-562 leukemia it was 11.5%; in the experiment on MALME-3M melanoma, 7.22% (active); in the experiment with MDA-MB-231 breast, -8.32% (active); in the experiment on RXF 393 renal, -13.1% (active); with SF-268 CNS, 29.2%. Besides, the growth in the experiment on SF-295 CNS is -15% (active); in the experiment on SF-539 CNS, 11.7%; in the experiment with UACC-257 melanoma, -14.5% (active); in the experiment on M14 melanoma, 22.7%.

For the compound `COc1cc(-c2nn(-c3cccc(NC(=O)CCN4CCN(c5ccccc5)CC4)c3)cc2-c2ccncc2)ccc1Cl`, the growth with DU-145 prostate was 30.8%; in the experiment with K-562 leukemia it was 11.3%; with MALME-3M melanoma, 38%; in the experiment with MDA-MB-231 breast, 7.1% (active); with RXF 393 renal it was -0.267% (active); with SF-268 CNS it was 30%. Moreover, the growth is 13.4% in the experiment on SF-295 CNS, 30.2% in the experiment with SF-539 CNS, 29.1% in the experiment on UACC-257 melanoma and 10.8% in the experiment on M14 melanoma.

With `COC(=O)C1OC1c1cc([N+](=O)[O-])ccc1OC` (stereo not given), the growth in the experiment with DU-145 prostate was 109%; in the experiment on K-562 leukemia, 95.5%; in the experiment with MALME-3M melanoma, 102%; in the experiment with MDA-MB-231 breast, 123%; in the experiment on RXF 393 renal, 99.8%; in the experiment with SF-268 CNS, 102%. Further, the growth in the experiment with SF-295 CNS is 100%; in the experiment with SF-539 CNS, 98.4%; in the experiment with UACC-257 melanoma, 117%; in the experiment on M14 melanoma, 95%.

As to `O=C1c2ccccc2C(=O)c2c1ccc(C(Br)Br)c2[N+](=O)[O-]`, the growth is 59.4% in the experiment on DU-145 prostate; -7.68% (active) in the experiment on K-562 leukemia; -17.5% (active) in the experiment on MALME-3M melanoma; -21.4% (active) in the experiment with MDA-MB-231 breast; 48.6% in the experiment on RXF 393 renal; 19.1% with SF-268 CNS. The growth in the experiment on SF-295 CNS was 92.8%; in the experiment on SF-539 CNS, 90.2%; with UACC-257 melanoma, 95.2%; in the experiment with M14 melanoma, 36.6%.

`O=C1c2ccccc2C(=O)c2c1ccc1c(=O)n(-c3ccccc3C(F)(F)F)nnc21`: the growth is 47.7% in the experiment on DU-145 prostate; 15.2% in the experiment with K-562 leukemia; -51.3% (active) with MALME-3M melanoma; 3.26% (active) with MDA-MB-231 breast; 28.9% in the experiment on RXF 393 renal; 43.2% in the experiment with SF-268 CNS. The growth with SF-295 CNS is 52.5%; with SF-539 CNS, -27.2% (active); with UACC-257 melanoma, -23.6% (active); with M14 melanoma, 5.14% (active).
